# “And” between values parts separate entries of the source, which are not always exact repeats. Identical values can stand only once. Values without a mark were called inactive. Records with an inconclusive call do not appear. Entries that show only a call come without a potency. The source made the active and inactive calls. Unless noted, calls come from the whole dose curve; as a rule, active = well fitted curve in the direction sought with a large enough effect; inconclusive = small, poorly fitted or top-dose-only effect, or another doubt; inactive = no such curve, though single readings can be large; an effect the other way counts as inactive or inconclusive.
# What was measured:
# [1] = Cell Viability - MRC5 (AID 434; calls by dose curve;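 note: potency is the fitted concentration of half-maximal effect; cells exposed to compound for 40 hours at 37 °C; potency reflects cytotoxicity seen as loss of intracellular ATP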); conditions: MRC5 lung fibroblast viability, qHTS
# Outline: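 qHTS cytotoxicity in human lung fibroblast MRC5 cells; 40 hr treatment, 37 °C; cellular ATP by luciferase luminescence; DMSO = 0%, 100 uM tamoxifen = 100% inhibition; Hill-fit AC50.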
# [2] = Cellular Toxicity (caspase-3) HepG2 (AID 654); conditions: HepG2 caspase-3 activation, luminescence; series mostly up to 92.2 µM;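 note: cells exposed to compound for 16 hours before reading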
# Outline: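 HepG2 cells (1500/well) were treated 16 h at 37 °C in complete medium, then caspase 3/7 activity was read by Caspase-Glo luminescence. Data were normalized to DMSO and 100 uM tamoxifen; AC50 came from Hill-equation fits of qHTS concentration-response.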
# [3] = Cellular Toxicity (caspase-3) HUV-EC-C (AID 656); conditions: HUV-EC-C cells, caspase-3 activation (apoptosis); series mostly up to 92.2 µM
# Outline: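 Concentration-dependent caspase 3/7 induction was assessed in HUV-EC-C cells exposed for 16 hours. Data scaled between DMSO and tamoxifen (100 uM) controls.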
# [4] = Cellular Toxicity (caspase-3) SHSY5Y (AID 657); conditions: SH-SY5Y caspase-3 activation; series mostly up to 91.7 µM
# Outline: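 Readout: caspase-cleaved peptide-aminoluciferin substrate driving luciferase light in SH-SY5Y neuroblastoma cells after 16 h treatment. Response normalized to DMSO and 10 uM staurosporine controls.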
# [5] = Cellular Toxicity (caspase-3) BJ (AID 658); conditions: BJ fibroblasts, luminescence; Potency: caspase-3 activation; series mostly up to 91.7 µM
# Outline: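 Readout: Caspase-Glo 3/7 luminescence increase in BJ cells after 16 hr treatment at 37 °C. Staurosporine and tamoxifen served as positive controls; AC50 values came from Hill modelling of data normalized to DMSO and 10 uM staurosporine.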
# [6] = Cellular Toxicity (caspase-3) MRC-5 (AID 659); conditions: MRC-5 cells, luminescence, normalized: DMSO 0%, 10 µM staurosporine 100%; series mostly up to 91.7 µM
# Outline: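 Concentration-dependent caspase 3/7 activation is measured in human normal lung fibroblasts (MRC-5) following 16-hour treatment. AC50 values come from standard Hill-equation modeling of luminescence normalized to DMSO and 10 uM staurosporine.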
# [7] = Cellular Toxicity (caspase-3) Mesangial (AID 660); conditions: mesangial cells, normalized: DMSO 0%, 100 µM tamoxifen 100%; series mostly up to 91.7 µM;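 note: cells exposed to compound for 16 h before the caspase read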
# Outline: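 Human renal glomerular mesangial cells, 1000/well, 5 h at 37 C before 16 h compound treatment. Caspase-Glo 3/7 luminescence after 20 min; normalized to DMSO and 100 uM tamoxifen, AC50 from Hill fit.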
# [8] = Cellular Toxicity (caspase-3) SK-N-SH (AID 661); conditions: SK-N-SH caspase-3 activation, qHTS, DMSO as zero, staurosporine as full; series mostly up to 91.7 µM
# Outline: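 Human SK-N-SH neuroblastoma cells, 1500/well, were exposed to compounds for 16 hours at 37 °C. Caspase-Glo 3/7 luminescence was normalized to DMSO (basal) and 10 uM staurosporine (100%), and AC50 came from a Hill fit.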
# [9] = Cellular Toxicity (caspase-3) H-4-II-E (AID 663); conditions: H-4-II-E rat hepatoma; Potency: caspase-3 activation; series mostly up to 92.2 µM;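 note: cells exposed to compound for 16 hr before readout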
# Outline: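 Apoptosis induction is scored as increased luminescence from caspase 3/7 substrate cleavage in rat hepatoma H-4-II-E cells exposed to compound for 16 hr. Activity is scaled between DMSO and 100 uM tamoxifen.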
# [10] = Cellular Toxicity (caspase-3) Hek293 (AID 664); conditions: HEK293 caspase-3 activation, DMSO = 0%, 100 µM tamoxifen = 100%; at 92.2 µM (top of the series);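 note: cells exposed to compound for 16 h at 37 °C before readout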
# Outline: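 HEK293 cells in complete medium treated 16 h at 37 °C, then Caspase-Glo 3/7 luminescence read after 20 min at room temperature. Normalized to DMSO and 100 uM tamoxifen; AC50 from Hill fit of concentration-response.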
# [11] = Cellular Toxicity (caspase-3) N2a (AID 665); conditions: N2a cells, luminescence, normalized: DMSO 0%, 10 µM staurosporine 100%; series mostly up to 92.2 µM;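 note: compound exposure lasted 16 h at 37 °C before readout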
# Outline: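 Mouse N2a neuroblastoma cells, 1500 per well, treated 16 h at 37 °C in complete medium; caspase-3/7 activity by Caspase-Glo luminescence after 1 h. Normalized to DMSO and 10 uM staurosporine; AC50 from Hill fits.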
# [12] = Cellular Toxicity (caspase-3) Renal Proximal Tubule (AID 667); conditions: renal proximal tubule cells, primary cells freshly taken from rat; Potency: caspase-3 activation; series mostly up to 91.7 µM;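 note: cells exposed to compound for 16 hours at 37 °C before detection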
# Outline: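 Caspase-Glo 3/7 read-out, rat primary kidney proximal tubule cells. Compound exposure 16 h, 37 °C; detection after 1 h at RT. Activity scaled to DMSO and 10 uM staurosporine.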
# [13] = MultiTox-Fluor Cytotoxicity Assay - LYMP1-001 - Dead Cells (AID 946); conditions: LYMP1-001 lymphoblastoid cells, dead-cell protease fluorescence; series mostly up to 92.2 µM
# Outline: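 Cytotoxicity as increased dead-cell protease fluorescence (bis-AAF-R110, 485/520 nm), read 60 min after MultiTox-Fluor reagent. Human lymphoblastoid line exposed 16 h; Hill-fitted AC50, with DMSO as 0% and 15 uM tetraoctylammonium bromide as 100%.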
# [14] = MultiTox-Fluor Cytotoxicity Assay - LYMP1-003 - Live Cells (AID 962); conditions: LYMP1-003 lymphoblastoid cells, MultiTox-Fluor live-cell protease fluorescence; series mostly up to 92.2 µM; note: potency is the fitted concentration of half-maximal effect
# Outline: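 LYMP1-003 lymphoblastoid cells, 2500/well in complete medium, treated 16 h at 37 C; live-cell protease cleavage of GF-AFC read by fluorescence (Ex/Em 405/510) after 60 min reagent; AC50 from Hill fits of concentration-response.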
# [15] = Cell Viability - LYMP1-003 - Assay at 24 hr (AID 963); conditions: LYMP1-003 lymphoblastoid cell viability; series mostly up to 92.2 µM
# Outline: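 Human lymphoblastoid LYMP1-003 cells, 2500/well, treated 24 h at 37 C in complete medium. Viability read as intracellular ATP by CellTiter-Glo luminescence after 30 min at room temperature; AC50 from Hill-equation fits of qHTS concentration-response.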
# [16] = qHTS Assay for Identification of Small Molecule Inducers of Hypoxia Response (AID 2120; active = well fitted curve in the direction sought with a large enough effect in the signal ratio, with a control signal flat, not every such curve was filed as active; the % refers to the signal ratio); conditions: hypoxia response reporter cells, beta-lactamase ratio readout; series mostly up to 104 µM
# Outline: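 HRE-bla ME-180 cells in Opti-MEM with 0.5% dialyzed FBS, pre-plated 4-5 h, then compound titration for 17 h at 37 degrees Celsius. CCF4 loaded 2.5 h at room temperature; 460/530 nm ratio gave %Activity and AC50 for induction.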
# [17] = molecular target: Peroxisome proliferator-activated receptor alpha (Homo sapiens) (UniProt Q07869); test: qHTS assay for small molecule agonists of the peroxisome proliferator-activated receptor alpha (PPARalpha) signaling pathway (AID 651778); conditions: PathHunter PPARalpha complementation, chemiluminescence, 6 h; max response: stronger effect = higher value
# Sequence of Peroxisome proliferator-activated receptor alpha (Homo sapiens) (Q07869 whole entry, looked up): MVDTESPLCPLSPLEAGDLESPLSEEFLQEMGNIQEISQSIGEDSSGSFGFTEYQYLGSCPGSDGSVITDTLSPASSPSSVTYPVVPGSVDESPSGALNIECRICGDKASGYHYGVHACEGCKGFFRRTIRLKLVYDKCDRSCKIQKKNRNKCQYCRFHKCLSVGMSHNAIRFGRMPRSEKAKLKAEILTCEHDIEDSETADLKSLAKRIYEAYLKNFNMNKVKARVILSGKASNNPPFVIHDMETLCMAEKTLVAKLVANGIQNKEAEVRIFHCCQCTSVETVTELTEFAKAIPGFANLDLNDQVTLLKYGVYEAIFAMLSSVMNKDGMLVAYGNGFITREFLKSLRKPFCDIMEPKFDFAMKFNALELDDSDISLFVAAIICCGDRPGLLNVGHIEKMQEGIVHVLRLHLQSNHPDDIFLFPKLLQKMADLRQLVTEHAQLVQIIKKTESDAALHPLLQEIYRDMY
# Outline: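 Chemiluminescence from complemented enzyme reported PPARalpha activation in cells after 6 hr of compound treatment at 37 C. The detection reagent was incubated for 60 min at room temperature, and compounds were scored as agonists.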
# [18] = qHTS assay for small molecule agonists of the antioxidant response element (ARE) signaling pathway measured by Nrf2-dependant transcriptional activity - cell viability counter screen (AID 720653; active = well fitted curve in the direction sought with a large enough effect in the repeat runs; an effect the other way counts as inactive or inconclusive); conditions: ARE-bla HepG2 viability, CellTiter-Glo ATP luminescence, 16 h; max response: stronger effect = lower value
# Outline: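 Cytotoxicity counter screen: intracellular ATP quantified by CellTiter-Glo luminescence in the same ARE-bla HepG2 plates, after 16 h compound exposure and a 2 h beta-lactamase substrate step.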
# [19] = qHTS assay for cell viability of HEK293 cells (AID 743288); conditions: ATP luminescence (CellTiter-Glo), 18 h; max response: stronger effect = lower value; note: nearly all actives have a fitted effect of over 50% in size; note: potency is the fitted concentration of half-maximal effect
# Outline: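 Luminescent ATP quantitation served as the viability read-out. Cells (parental HEK293, 2,000/well) received compounds after at least 5 h at 37 C and were exposed for 18 h before a 30 min room-temperature reagent step.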
# [20] = qHTS assay for cell viability of the p53RE-bla HCT-116 cell line (AID 743292); conditions: p53RE-bla HCT-116 viability, ATP luminescence, 16 h; series mostly up to 95 µM; note: nearly all actives have a fitted effect of over 55% in size
# Outline: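 ATP-based luminescence, 16 h compound exposure at 37 C, p53RE-bla HCT-116 cells at 4,000/well.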
structure (smiles),measurement,setting,value
CC(C)OCC1CO1 (configuration not stated),Potency,[1],> 92 µM
same,Potency,[2],inactive
same,Potency,[3],inactive
same,Potency,[4],inactive
same,Potency,[5],inactive
same,outcome,[6],inactive
same,outcome,[7],inactive
same,outcome,[8],inactive
same,Potency,[9],inactive
same,caspase-3 activation,[10],-0.484%
same,outcome,[11],inactive
same,Potency,[12],inactive
same,Potency,[13],inactive
same,Potency,[14],inactive
same,Potency,[15],inactive
same,Potency,[16],inactive
same,max response,[17],-4.21%
same,max response,[18],0.394%
same,max response,[19],-0.12%
same,Potency,[20],inactive
O=CC(=O)c1ccccc1,Potency,[1],> 92 µM
same,Potency,[2],inactive
same,Potency,[3],inactive
same,Potency,[4],inactive
same,Potency,[5],inactive
same,outcome,[6],inactive
same,outcome,[7],inactive
same,outcome,[8],inactive
same,Potency,[9],inactive
same,caspase-3 activation,[10],3.78%
same,outcome,[11],inactive
same,Potency,[12],inactive
same,Potency,[13],inactive
same,Potency,[14],inactive
same,Potency,[15],inactive
same,Potency,[16],inactive
same,max response,[17],-2.48%
same,max response,[18],-2.84%
same,max response,[19],-4.94%
same,Potency,[20],inactive
O=Nc1ccc(Nc2ccccc2)cc1,Potency,[2],inactive
same,Potency,[3],inactive
same,Potency,[4],inactive
same,Potency,[5],inactive
same,outcome,[6],inactive
same,outcome,[7],inactive
same,outcome,[8],inactive
same,caspase-3 activation,[10],-5.38%
same,outcome,[11],inactive
same,Potency,[12],inactive
same,Potency,[16],inactive
same,max response,[17],-0.677% and -6.11%
same,max response,[18],-2.32% and -16.8%
same,Potency,[19],39.8 µM (active) and 20 µM (active)
same,Potency,[20],inactive
Cc1ccc(O)c(N)c1,Potency,[1],> 92 µM
same,Potency,[2],inactive
same,Potency,[3],inactive
same,Potency,[4],inactive
same,Potency,[5],inactive
same,outcome,[6],inactive
same,outcome,[7],inactive
same,outcome,[8],inactive
same,Potency,[9],inactive
same,caspase-3 activation,[10],1.75%
same,outcome,[11],inactive
same,Potency,[12],inactive
same,Potency,[13],inactive
same,Potency,[14],inactive
same,Potency,[15],inactive
same,Potency,[16],inactive
same,max response,[17],-1.19%
same,max response,[18],-26.2%
same,max response,[19],-7.01%
same,Potency,[20],inactive
c1cc2c3c(c1)ccc1cccc(c13)C2,Potency,[1],> 92 µM
same,Potency,[2],inactive
same,Potency,[3],inactive
same,Potency,[4],inactive
same,Potency,[5],inactive
same,outcome,[6],inactive
same,outcome,[7],inactive
same,outcome,[8],inactive
same,Potency,[9],inactive
same,caspase-3 activation,[10],-1.87%
same,outcome,[11],inactive
same,Potency,[12],inactive
same,Potency,[13],inactive
same,Potency,[14],inactive
same,Potency,[15],inactive
same,Potency,[16],inactive
same,max response,[17],6.26%
same,max response,[18],-4.5%
same,max response,[19],3.07%
same,Potency,[20],inactive
Oc1cc2c(cc1O)[C@H]1c3ccc(O)c(O)c3OC[C@@]1(O)C2,Potency,[1],> 92 µM
same,Potency,[2],inactive
same,Potency,[3],inactive
same,Potency,[4],inactive
same,Potency,[5],inactive
same,outcome,[6],inactive
same,outcome,[7],inactive
same,outcome,[8],inactive
same,Potency,[9],inactive
same,caspase-3 activation,[10],0.207%
same,outcome,[11],inactive
same,Potency,[12],inactive
same,Potency,[14],50.1 µM (active)
same,Potency,[16],inactive
same,max response,[17],-1.65%
same,max response,[18],-29.6%
same,max response,[19],-28.5%

# Reference: PubChem BioAssay (NCATS)
